Compounds without any hit were thinned out: in the full panel of roughly 83,000, 20% have a hit.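 Single-dose data. Exposure time 48 hours. Values below 10 considered active.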 Calls of active or inactive are those of the source.
What follows are molecules tested on NCI/ADR-RES ovarian (assay: NCI-60 one-dose screen, 48 h (100 = growth as untreated, 0 = no growth, -100 = all killed)). Details: 10 µM unless noted.
Protocol: Growth inhibition of the NCI/ADR-RES human […] tumor cell line is measured as a screen for anti-cancer activity. Cells are grown in 96 well plates and exposed to the test compound for 48 hours. Compounds are tested at a single concentration, which is 10^-5 M for most compounds. The reported endpoint is percent growth (GI% or GIPRCNT), where numbers from 0 - 100% represent growth inhibition, and numbers from -100% - 0 represent cell death. For example, a value of 40 represents 60% growth inhibition. A value of 0 means no net growth occurred over the course of the experiment. A value of -40 indicates 40% of cells at the beginning of the experiment died by the end of the experiment. A value of -100 means all cells are dead at the end of the experiment.
NCI-60 Human Tumor Cell Lines Screen was performed using the standard one-dose NCI protocol, which is described in more detail at https://dtp.cancer.gov/discovery_development/nci-60/default.htm.
Compounds with GIPRCNT values below 10 were considered active. Activity score was based on GIPRCNT using the following formula: […]
Score is 0 for GIPRCNT values of 100 or above, 50 for GIPRCNT values of 0, and 100 for GIPRCNT values of -100.

Row | Compound | growth
1 | O=C(O)c1cc(I)ccc1O | 98% (inactive)
2 | COc1ccc(C2CCCCC2=O)cc1 (stereo not given) | 108% (inactive)
3 | O=C(O)C1CSC(c2ccccc2)N1 (stereo not given) | 99.2% (inactive)
4 | Oc1ccc(N=Cc2ccc(OCc3ccccc3)cc2)cc1 | 95.6% (inactive)
5 | CCCCOC(=O)c1ccc(NC(=O)CCl)cc1 | 65.2% (inactive)
6 | Cc1onc(-c2ccccc2Cl)c1C(=O)Cl | 105% (inactive)
7 | COc1ccc(-c2csc(NC(=O)Nc3nc(-c4ccc(OC)cc4)cs3)n2)cc1 | 79.2% (inactive)
8 | CCCCCCCCCCCCSC1=C(Cl)C(=O)C(OC)=C(OC)C1=O | 34.9% (inactive)
9 | CCOC(OCC)C(=O)c1ccccc1 | 108% (inactive)
10 | COc1ccc(Br)c2c1C(=O)CC2 | 110% (inactive)
11 | CCOC(=O)c1ccc(NC(=O)Nc2nccs2)cc1 | -6.67% (active)
12 | OC(CCN1CCCCC1)(c1ccccc1)c1ccccc1 | 100% (inactive)
13 | COc1cccc(N=CNc2cccc(OC)c2)c1 | 91.4% (inactive)
14 | COCC(N)=O | 111% (inactive)
15 | Cn1c(=O)c2[nH]c(CC(=O)O)nc2n(C)c1=O | 102% (inactive)
16 | CCOC(=O)c1cc(C)[nH]c(=O)c1C#N | 109% (inactive)
17 | CN(C)c1ccc(O)c2c1CC1CC3C(N(C)C)C(=O)C(C(N)=O)=C(O)C3(O)C(=O)C1=C2O (stereo not given) | 66.7% (inactive)
18 | C1Cc2onc(-c3noc4c3CCC4)c2C1 | 115% (inactive)
19 | Clc1cccc(Cl)c1CSc1nc2ccccc2n2cccc12 | 101% (inactive)
20 | O=[N+]([O-])c1c(O)c(CNCCCO)cc(CNCCCO)c1O | 104% (inactive)

Row | Compound | growth
21 | Cc1cccc(-[n+]2noc(N)n2)c1 | 84.8% (inactive)
22 | Cc1ccc(C)c2c1CCC2=O | 101% (inactive)
23 | COc1nc(Nc2cccc(C(F)(F)F)c2)nc(OC)n1 | 104% (inactive)
24 | O=S(=O)(O)c1cccnc1 | 128% (inactive)
25 | NNc1ncnc2nc[nH]c12 | 42.7% (inactive)
26 | Cc1ccnc(Nc2nc3ccccc3[nH]2)n1 | 112% (inactive)
27 | O=C(O)Cc1cccc2ccccc12 | 100% (inactive)
28 | CCC1CCC(C)NC1 (stereo not given) | 101% (inactive)
29 | CC1(C)OC2C(CO)OC(n3ccc(=O)[nH]c3=O)C2O1 (stereo not given) | 105% (inactive)
30 | CCN(CC)c1ccc2nc3ccc(N=Nc4ccc(N(C)C)cc4)cc3[n+](-c3ccccc3)c2c1 | 0.224% (active)
31 | O=C(CCl)Oc1ccc([N+](=O)[O-])cc1 | 105% (inactive)
32 | COc1cc(C(=O)N2CCN(c3ccccc3)CC2)c2ccccc2n1 | -43.6% (active)
33 | CC(=O)NCNC(C)=O | 111% (inactive)
34 | CC(C)(C)CC1(C)NC(=O)NC1=O (stereo not given) | 99.7% (inactive)
35 | CC(C)C(=O)OCCOc1ccc(C(C)(C)C)cc1 | 100% (inactive)
36 | S=C(Sc1ccc(Cl)cc1)Sc1ccc(Cl)cc1 | 5.64% (active)
37 | COC1C(=O)CCC2(CO2)C1(O)C1(C)OC1CCC(C)C (stereo not given) | 86.8% (inactive)
38 | CC(=O)c1cccc(NS(=O)(=O)c2ccc(C)cc2)c1 | 50.5% (inactive)
39 | Nc1nc(Cl)cc(Cl)n1 | 95.8% (inactive)
40 | O=Cc1ccc(Cl)c(Cl)c1 | 95.4% (inactive)
